Measured values reported in PubChem BioAssay (Tox21).
Values joined by “and” are separate entries in the source; they are usually repeats but may differ in a detail not shown here. Equal entries are not always repeated. Records with an inconclusive call do not appear. Active and inactive are the calls of the source. The call rests on the fitted dose curve; in most records, active means well fitted curve in the direction sought with a large enough effect in the repeat runs; inconclusive means weak or mixed curves; inactive means no such curve, though single readings can be large; an effect the other way counts as inactive or inconclusive.

How the values were obtained:
[1] = A CellTox Green Cytotoxicity Assay to monitor cytotoxicity in HEK293 cells - 40 hour (AID 1224871); further: nearly all actives have a fitted effect of over 45% in size
In short: (§1)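 Fluorescence from a DNA-binding dye excluded by viable cells was measured repeatedly in the same HEK293 wells (600 cells/well) during continuous compound exposure at 37 C. Each assay gives one read point: 0, 8, 16, 24, 32 or 40 h.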

[2] = qHTS RealTime-Glo MT Cell Viability Assay in HEK293 cells - 16 hour (AID 1224872); further: top concentration of the series differs between compounds; nearly all actives have a fitted effect of over 50% in size
In short: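 Viability tracked continuously by luminescence as live cells reduce a prosubstrate for NanoLuc; HEK293 cells preincubated 5 h, compound-treated at 37 C, and read at 0, 8, 16, 24, 32 and 40 h.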

[3] = qHTS RealTime-Glo MT Cell Viability Assay in HepG2 cells - 8 hour (AID 1224873); further: nearly all actives have a fitted effect of over 55% in size
In short: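 HepG2 cells (600/well) mixed with RealTime-Glo MT reagent, settled 5 h at 37 C/5% CO2 before compound addition. Nonlytic NanoLuc luminescence from viable-cell prosubstrate reduction read repeatedly during 40 h treatment at 37 C.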

[4] = qHTS RealTime-Glo MT Cell Viability Assay in HEK293 cells - 40 hour (AID 1224874); conditions: RealTime-Glo luminescence; max response: active compounds read low; further: nearly all actives have a fitted effect of over 50% in size
In short: (§2)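 Luminescence, which tracks viable cell number through reduction of the prosubstrate to a NanoLuc substrate, was read over continuous 37 C culture. Cells (600/well) were premixed with reagent and rested 5 h before 23 nL of compound in DMSO was pinned.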

[5] = A CellTox Green Cytotoxicity Assay to monitor cytotoxicity in HEK293 cells - 24 hour (AID 1224875); further: series mostly up to about 77 µM; nearly all actives have a fitted effect of over 45% in size
In short: as §1

[6] = A CellTox Green Cytotoxicity Assay to monitor cytotoxicity in HepG2 cells - 16 hour (AID 1224876); further: nearly all actives have a fitted effect of over 45% in size
In short: (§3)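 Real-time cytotoxicity: fluorescence of a cell-impermeant cyanine dye binding DNA of dead HepG2 cells, measured repeatedly (0–40 h) during compound exposure at 37 C. Cells seeded 600/well with reagent, dosed after 5 h.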

[7] = qHTS RealTime-Glo MT Cell Viability Assay in HepG2 cells - 32 hour (AID 1224877); further: nearly all actives have a fitted effect of over 55% in size
In short: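 Viability was tracked continuously by NanoLuc luminescence from prosubstrate reduced by living HepG2 cells, at successive time points over 40 h of compound exposure. Cells with reagent were preincubated 5 h at 37 °C before compound addition.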

[8] = A CellTox Green Cytotoxicity Assay to monitor cytotoxicity in HepG2 cells - 40 hour (AID 1224879); further: nearly all actives have a fitted effect of over 40% in size
In short: as §3

[9] = qHTS RealTime-Glo MT Cell Viability Assay in HEK293 cells - 0 hour (AID 1224880); further: top concentration of the series differs between compounds; nearly all actives have a fitted effect of over 45% in size
In short: as §2

[10] = A CellTox Green Cytotoxicity Assay to monitor cytotoxicity in HepG2 cells - 24 hour (AID 1224878); further: nearly all actives have a fitted effect of over 45% in size
In short: as §3
On the % scale 0 is the no-effect control and ±100 the full control effect.

Cc1cc(CC(=O)O)n(C)c1C(=O)c1ccc(Cl)cc1
inactive: Potency [1] | Potency [2] | Potency [3] | max response [4] -0.154% and 2.14% | Potency [5] | Potency [6] | Potency [7] | Potency [8] | Potency [9]

CC(=O)OC[C@H]1O[C@@](COC(C)=O)(O[C@H]2O[C@H](COC(C)=O)[C@@H](OC(C)=O)[C@H](OC(C)=O)[C@H]2OC(C)=O)[C@@H](OC(C)=O)[C@@H]1OC(C)=O
inactive: Potency [1] | Potency [2] | Potency [3] | max response [4] -0.774% and 5.83% | Potency [5] | Potency [6] | Potency [7] | Potency [8] | Potency [9]

NCCNCCNCCN
inactive: Potency [1] | Potency [2] | Potency [3] | max response [4] 2.02% and 3.6% | Potency [5] | Potency [6] | Potency [7] | Potency [9]

CC[N+](CC)(CC(=O)Nc1c(C)cccc1C)Cc1ccccc1
inactive: Potency [1] | Potency [2] | Potency [3] | max response [4] -15.4% and 1.42% | Potency [5] | Potency [6] | Potency [7] | Potency [10] | Potency [9]

CCOC(=O)CC(=O)OCC
inactive: Potency [1] | Potency [2] | Potency [3] | max response [4] 5.3% and 0.825% | Potency [5] | Potency [6] | Potency [7] | Potency [9]

Cc1nnc(NS(=O)(=O)c2ccc(N)cc2)s1
inactive: Potency [1] | Potency [2] | Potency [3] | max response [4] -1.44% and 9.25% | Potency [5] | Potency [6] | Potency [7] | Potency [9]

O=C(O)C1=NN(c2ccc(S(=O)(=O)O)cc2)C(=O)C1
inactive: Potency [1] | Potency [2] | Potency [3] | max response [4] 6.57% and 2.54% | Potency [5] | Potency [6] | Potency [7] | Potency [10] | Potency [9]

CCCOC(=O)NCCCN(C)C
inactive: Potency [1] | Potency [2] | Potency [3] | max response [4] 3.11% and 1.66% | Potency [5] | Potency [6] | Potency [7] | Potency [8] | Potency [9]

CC/C=C(\C(=O)N[C@@H]1C(=O)N2C(C(=O)OCOC(=O)C(C)(C)C)=C(COC(N)=O)CS[C@H]12)c1csc(N)n1
inactive: Potency [1] | Potency [2] | Potency [3] | max response [4] 11.8% and 8.9% | Potency [5] | Potency [6] | Potency [7] | Potency [9]

O=C(NCC1CCCCN1)c1cc(OCC(F)(F)F)ccc1OCC(F)(F)F (stereo unspecified)
inactive: Potency [1] | Potency [2] | Potency [3] | Potency [5] | Potency [6] | Potency [7] | Potency [10] | Potency [8] | Potency [9]

C=C(CC(=O)O)C(=O)O
inactive: Potency [1] | Potency [2] | max response [4] 2.09% and -0.881% | Potency [5] | Potency [6] | Potency [7] | Potency [10] | Potency [8] | Potency [9]

CN1CCCC1=O
inactive: Potency [1] | Potency [2] | Potency [3] | max response [4] 8.67% and -2.64% | Potency [5] | Potency [6] | Potency [7] | Potency [9]

O=C1C(N(CO)C(=O)NCO)N(CO)C(=O)N1CO (stereo unspecified)
inactive: Potency [1] | Potency [2] | Potency [3] | max response [4] 0.683% and 1.21% | Potency [5] | Potency [6] | Potency [7] | Potency [8] | Potency [9]

CCCCCNCCCCC
inactive: Potency [1] | Potency [2] | Potency [3] | max response [4] 4.14% and 0.383% | Potency [5] | Potency [6] | Potency [7] | Potency [10] | Potency [9]

CC(=O)OCCC(C)C
inactive: Potency [1] | Potency [2] | max response [4] 3.8% and 7.54% | Potency [5] | Potency [6] | Potency [7] | Potency [10] | Potency [8] | Potency [9]

N#CCC(=O)O
inactive: Potency [1] | Potency [2] | max response [4] -0.419% and 10.1% | Potency [5] | Potency [6] | Potency [7] | Potency [9]

OC[C@H]1O[C@@H](Oc2ccc(O)cc2)[C@H](O)[C@@H](O)[C@@H]1O
inactive: Potency [1] | Potency [2] | max response [4] 3.45% and 3.98% | Potency [5] | Potency [6] | Potency [7] | Potency [10] | Potency [8] | Potency [9]

O=C1CCCCCCCCCCC1
inactive: Potency [1] | Potency [2] | max response [4] -9.58% and -0.296% | Potency [5] | Potency [6] | Potency [7] | Potency [10] | Potency [9]

NC(=O)c1ncn([C@@H]2O[C@H](CO)[C@@H](O)[C@H]2O)n1
inactive: Potency [1] | Potency [2] | max response [4] 2.04% | Potency [5] | Potency [6] | Potency [7] | Potency [8] | Potency [9]

Cc1cccc(C)c1[N+](=O)[O-]
inactive: Potency [1] | Potency [2] | max response [4] -0.329% | Potency [5] | Potency [6] | Potency [7] | Potency [8] | Potency [9]

CN=C(NC#N)NCCSCc1nc[nH]c1C
inactive: Potency [1] | Potency [2] | max response [4] 4.13% and 1.71% | Potency [5] | Potency [6] | Potency [7] | Potency [10] | Potency [9]

COc1ccccc1[N+](=O)[O-]
inactive: Potency [1] | Potency [2] | max response [4] 3.8% and 3.66% | Potency [5] | Potency [6] | Potency [7] | Potency [10] | Potency [8] | Potency [9]

C1CCCNCC1
inactive: Potency [1] | Potency [2] | max response [4] 6.44% and 0.666% | Potency [5] | Potency [6] | Potency [7] | Potency [10] | Potency [8] | Potency [9]
